Reference: publication PMC5700166

Experiments:
Test in all cases: protein-binding microarray (PBM); PBM: ~300 nM protein, 6 mM HEPES pH 7.8, 80 mM KCl, 0.5 mM EDTA, 0.5 mM EGTA, 6% glycerol, 35 ng/ul poly-dIdC, 1% milk, 1 h, room temperature; Ap Aiptasia and Nv Nematostella (sea anemones) / Co Capsaspora / Aq Amphimedon (sponge) / Dm Drosophila / Hu human; RHD is the Rel homology domain; high values mean tight binding
Conditions in all cases: dsDNA, one strand shown
GST-Ap-NF-kB RHD = molecular target: T1, GST-Ap-NF-kB RHD (Exaiptasia pallida (Aiptasia), UniProt A0A913YAJ5 2-422)
T1 sequence: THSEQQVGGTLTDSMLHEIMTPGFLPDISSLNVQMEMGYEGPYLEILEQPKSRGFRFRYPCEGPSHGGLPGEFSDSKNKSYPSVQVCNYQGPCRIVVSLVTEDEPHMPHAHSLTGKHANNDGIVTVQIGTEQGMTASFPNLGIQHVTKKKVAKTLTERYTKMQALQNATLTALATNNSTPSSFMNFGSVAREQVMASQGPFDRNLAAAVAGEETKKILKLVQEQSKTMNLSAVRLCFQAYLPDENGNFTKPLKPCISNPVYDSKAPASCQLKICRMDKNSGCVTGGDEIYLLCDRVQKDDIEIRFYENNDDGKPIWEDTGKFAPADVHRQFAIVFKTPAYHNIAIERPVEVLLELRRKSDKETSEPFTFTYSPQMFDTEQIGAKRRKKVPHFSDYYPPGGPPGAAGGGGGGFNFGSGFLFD

[1] = molecular target: T2, GST-Nv-NF-kB (Cys allele) (Nematostella vectensis, UniProt E5G601 2-411)
T2 sequence: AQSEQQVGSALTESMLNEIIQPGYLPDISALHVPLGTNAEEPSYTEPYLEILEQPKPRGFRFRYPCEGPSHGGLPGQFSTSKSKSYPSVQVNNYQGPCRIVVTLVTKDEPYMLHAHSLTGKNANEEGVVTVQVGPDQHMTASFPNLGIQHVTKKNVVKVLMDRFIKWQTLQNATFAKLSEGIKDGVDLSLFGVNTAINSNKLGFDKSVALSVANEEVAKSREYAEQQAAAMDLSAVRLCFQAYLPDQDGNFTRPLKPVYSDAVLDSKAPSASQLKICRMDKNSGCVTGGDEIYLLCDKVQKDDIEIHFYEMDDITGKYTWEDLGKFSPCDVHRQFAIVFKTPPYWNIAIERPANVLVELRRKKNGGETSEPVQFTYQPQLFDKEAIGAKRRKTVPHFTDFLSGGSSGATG

GST-Co-NF-kB = molecular target: T3, GST-Co-NF-kB (Capsaspora owczarzaki, UniProt F1ARL5 200-546)
T3 sequence: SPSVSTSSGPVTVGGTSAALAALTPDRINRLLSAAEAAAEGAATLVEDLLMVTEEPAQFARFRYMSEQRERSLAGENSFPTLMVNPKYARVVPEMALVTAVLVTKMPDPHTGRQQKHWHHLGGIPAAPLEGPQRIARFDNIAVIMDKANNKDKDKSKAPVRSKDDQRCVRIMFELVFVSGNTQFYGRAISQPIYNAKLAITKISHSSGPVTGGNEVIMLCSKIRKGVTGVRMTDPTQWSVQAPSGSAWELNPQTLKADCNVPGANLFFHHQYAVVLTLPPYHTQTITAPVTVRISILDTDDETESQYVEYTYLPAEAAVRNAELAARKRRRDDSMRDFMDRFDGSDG

GST-Dm-Relish = molecular target: T4, GST-Dm-Relish (Drosophila melanogaster, UniProt Q94527 99-473)
T4 sequence: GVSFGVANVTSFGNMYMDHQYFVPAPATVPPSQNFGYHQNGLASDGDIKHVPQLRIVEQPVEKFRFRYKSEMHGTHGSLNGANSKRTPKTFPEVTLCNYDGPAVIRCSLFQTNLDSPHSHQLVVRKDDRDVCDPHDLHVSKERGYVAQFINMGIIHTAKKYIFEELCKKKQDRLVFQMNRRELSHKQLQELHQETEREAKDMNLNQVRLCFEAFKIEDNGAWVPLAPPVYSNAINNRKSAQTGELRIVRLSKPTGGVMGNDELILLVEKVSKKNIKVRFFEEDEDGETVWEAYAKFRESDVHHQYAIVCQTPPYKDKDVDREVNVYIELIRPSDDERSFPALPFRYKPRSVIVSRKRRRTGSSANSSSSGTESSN

GST-Aq-NF-kB = molecular target: T5, GST-Aq-NF-kB (Amphimedon queenslandica, UniProt A9Y5G7 2-389)
T5 sequence: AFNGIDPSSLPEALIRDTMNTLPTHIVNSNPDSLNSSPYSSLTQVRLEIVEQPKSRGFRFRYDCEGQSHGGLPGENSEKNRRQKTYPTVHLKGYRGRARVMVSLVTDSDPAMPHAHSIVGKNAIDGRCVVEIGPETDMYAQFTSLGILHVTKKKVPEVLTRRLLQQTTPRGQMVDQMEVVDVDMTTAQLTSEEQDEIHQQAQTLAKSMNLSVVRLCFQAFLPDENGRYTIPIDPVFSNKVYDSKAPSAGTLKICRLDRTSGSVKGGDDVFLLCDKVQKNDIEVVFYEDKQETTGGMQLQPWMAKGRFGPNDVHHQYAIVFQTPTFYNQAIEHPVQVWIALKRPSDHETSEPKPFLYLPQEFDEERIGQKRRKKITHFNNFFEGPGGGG

GST-Hu-p50 = GST-Hu-p50 (Homo sapiens, UniProt P19838 7-356)
Sequence of GST-Hu-p50 (P19838 7-356): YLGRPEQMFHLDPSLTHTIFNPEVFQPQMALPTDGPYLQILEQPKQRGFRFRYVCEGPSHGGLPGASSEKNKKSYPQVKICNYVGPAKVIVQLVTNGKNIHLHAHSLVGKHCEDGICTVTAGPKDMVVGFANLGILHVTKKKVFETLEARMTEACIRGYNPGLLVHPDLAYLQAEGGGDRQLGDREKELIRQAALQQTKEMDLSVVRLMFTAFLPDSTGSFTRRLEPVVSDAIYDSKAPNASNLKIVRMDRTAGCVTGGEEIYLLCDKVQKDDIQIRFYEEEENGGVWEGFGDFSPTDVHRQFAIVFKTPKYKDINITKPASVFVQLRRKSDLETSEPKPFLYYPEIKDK

| Sequence | binding signal (GST-Ap-NF-kB RHD) [z-score] | binding signal [1] [z-score] | binding signal (GST-Co-NF-kB) [z-score] | binding signal (GST-Dm-Relish) [z-score] | binding signal (GST-Aq-NF-kB) [z-score] | binding signal (GST-Hu-p50) [z-score] |
| --- | --- | --- | --- | --- | --- | --- |
| CCGATTAACATCAGAGTATCCCCTGATGTTAATCGGGTCTTGATTCGCTTGACGCTGCTG | 5.9 | 4.9 | 4.05 | 3.14 | 3.98 | 4.2 |
| CCGATTAACATCAAAGCACCCCCTGATGTTAATCGGGTCTTGATTCGCTTGACGCTGCTG | 4.9 | 3.86 | 3.63 | 3.26 | 4.36 | 4.35 |
| CCGATTAACATCAGGGGGTTATATGATGTTAATCGGGTCTTGATTCGCTTGACGCTGCTG | 6.77 | 5.64 | 3.18 | 6.58 | 6.3 | 5.59 |
| CCGATTAACATCAGGGGGAGCACTGATGTTAATCGGGTCTTGATTCGCTTGACGCTGCTG | 5.93 | 3.91 | 6.25 | 7.14 | 5.5 | 4.89 |
| CCGATTAACATCAGGGGGTTAAATGATGTTAATCGGGTCTTGATTCGCTTGACGCTGCTG | 4.33 | 4.07 | 3.62 | 5.86 | 4.49 | 4.29 |
| CCGATTAACATCAGGGGACTTCATGATGTTAATCGGGTCTTGATTCGCTTGACGCTGCTG | 6.7 | 5.76 | 2.35 | 6.09 | 5.48 | 5.72 |
| CCGATTAACATCAAAGAGTCCCCTGATGTTAATCGGGTCTTGATTCGCTTGACGCTGCTG | 6.56 | 6.17 | 3.49 | 6.3 | 5.8 | 5.88 |
| CCGATTAACATCAAAATACCCCTTGATGTTAATCGGGTCTTGATTCGCTTGACGCTGCTG | 6.2 | 6.38 | 4.02 | 5.65 | 6.58 | 6.17 |
| CCGATTAACATCAGGCATCCCCCTGATGTTAATCGGGTCTTGATTCGCTTGACGCTGCTG | 6.28 | 5.13 | 3.74 | 6.22 | 6.35 | 5.3 |
| CCGATTAACATCAAACTCCCCCGTGATGTTAATCGGGTCTTGATTCGCTTGACGCTGCTG | 6.89 | 5.44 | 7.66 | 5.92 | 5.84 | 6.48 |
| CCGATTAACATCACAGAAACCCCTGATGTTAATCGGGTCTTGATTCGCTTGACGCTGCTG | 5.66 | 4.62 | 1.21 | 6.6 | 4.61 | 5.39 |
| CCGATTAACATCAGGAACTCCCCTGATGTTAATCGGGTCTTGATTCGCTTGACGCTGCTG | 8.99 | 7.4 | 3.87 | 7.91 | 8.17 | 5.57 |
| CCGATTAACATCACGAAAACCCCTGATGTTAATCGGGTCTTGATTCGCTTGACGCTGCTG | 6.45 | 5.36 | 2.45 | 7.06 | 5.3 | 6.06 |
| CCGATTAACATCAGGGGGAGGGATGATGTTAATCGGGTCTTGATTCGCTTGACGCTGCTG | 4.44 | 4.45 | 5.87 | 3.28 | 4.21 | 4.01 |
| CCGATTAACATCAGGAGACCCCCTGATGTTAATCGGGTCTTGATTCGCTTGACGCTGCTG | 5.3 | 3.64 | 1.61 | 5.66 | 6.55 | 4.1 |
| CCGATTAACATCAGGGAAACTTATGATGTTAATCGGGTCTTGATTCGCTTGACGCTGCTG | 3.98 | 6.28 | 5.54 | 2.25 | 6.43 | 4.53 |
| CCGATTAACATCAAAATTCCCGATGATGTTAATCGGGTCTTGATTCGCTTGACGCTGCTG | 4.37 | 6.05 | 4.55 | 5.06 | 4.93 | 4.38 |
| CCGATTAACATCAGAAGACCCCCTGATGTTAATCGGGTCTTGATTCGCTTGACGCTGCTG | 5.66 | 3.66 | 1.79 | 4.9 | 4.82 | 4.45 |
| CCGATTAACATCAGGGTAATTTATGATGTTAATCGGGTCTTGATTCGCTTGACGCTGCTG | 4.07 | 6.3 | 3.64 | 3.68 | 6.31 | 4.9 |
| CCGATTAACATCAAAAATGCCCCTGATGTTAATCGGGTCTTGATTCGCTTGACGCTGCTG | 4.41 | 6.79 | 2.95 | 5.68 | 6.07 | 5.92 |
| CCGATTAACATCACGGGAACTCCTGATGTTAATCGGGTCTTGATTCGCTTGACGCTGCTG | 3.24 | 2.3 | 1.84 | 6.49 | 4.59 | 1.48 |
| CCGATTAACATCACGGGAAGTACTGATGTTAATCGGGTCTTGATTCGCTTGACGCTGCTG | 1.21 | 1.43 | 1.57 | 8.29 | 3.28 | 1.09 |
| CCGATTAACATCAGGGGGGGACATGATGTTAATCGGGTCTTGATTCGCTTGACGCTGCTG | 5.67 | 5.09 | 7.08 | 3.75 | 4.34 | 4.11 |
| CCGATTAACATCAAGGGAATTCCTGATGTTAATCGGGTCTTGATTCGCTTGACGCTGCTG | 7.9 | 8.71 | 3.76 | 7.95 | 8.11 | 5.3 |
| CCGATTAACATCAGAAAAATCCCTGATGTTAATCGGGTCTTGATTCGCTTGACGCTGCTG | 5.42 | 6.84 | 2.27 | 9.03 | 7.2 | 5.46 |
